Compound activity from PubChem.
Sampled rows, rich in hits. Any-hit rate of the full collection: about 14%.
HCMV inh: blocks human cytomegalovirus replication; HFF cells, HCMV-luciferase reporter, 72 h; hits give low values; activity change, negative = inhibition, % at 57.5 µM; 4.5% of 410,000 active; AID 1259415; in the data active means activity change below about -60%; inconclusive means no clear call, values can overlap the other calls; inactive means above about -39%
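Cell-based, HFFs, 1000 cells/well, 16 h 37C; cpds in DMSO + HCMV-luc, MOI 1 PFU/cell; 72 h 37C; OneGlo luminescence after 5 min RT; norm. to buffer vs Salinomycin 10uM.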
Pf growth 96h: P. falciparum growth inhibition at 96 hour, primary screen for plastid delayed-death inhibitors; P. falciparum luciferase reporter growth, 96 h; Potency, µM (top dose mostly 28.7 µM), for the others: top-dose activity change, negative = inhibition, actives largely listed as inhibitors; 6.9% of 320,000 active; further: potency means the concentration at half of the fitted maximal effect
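Luminescence readout: decreased luciferase signal marks inhibited growth of reporter-expressing P. falciparum in infected red cells (2% hematocrit, 0.05% parasitemia final), exposed to compound two generations (96 h, 37 C, 5% CO2).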
Pf growth 48h: P. falciparum growth inhibition at 48 hours (one generation). P. falciparum luciferase growth in erythrocytes, 48 h. Potency, µM (doses to about 28.7 µM), inactives show top-dose activity change, negative = inhibition, hits mostly inhibitors. 5.9% of 310,000 active. AID 504832; further: potency means the concentration at half of the fitted maximal effect
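Firefly luciferase activity from engineered P. falciparum reports growth; inhibitors lower the luminescent signal. Cultures contained 2% hematocrit erythrocytes at 0.1% final parasitemia.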
FBPA Giardia inh: blocks Giardia fructose-bisphosphate aldolase activity. purified Giardia FBPA. A8B2U2. 0.71% of 290,000 active. Potency, µM (titrated, usually from 59.6 µM), without a hit: at the highest dose activity, negative = inhibition, hits mostly inhibitors; further: potency means the concentration at half of the fitted maximal effect; nearly all actives have a fitted effect of over 55% in size
Target sequence (A8B2U2 whole entry, looked up): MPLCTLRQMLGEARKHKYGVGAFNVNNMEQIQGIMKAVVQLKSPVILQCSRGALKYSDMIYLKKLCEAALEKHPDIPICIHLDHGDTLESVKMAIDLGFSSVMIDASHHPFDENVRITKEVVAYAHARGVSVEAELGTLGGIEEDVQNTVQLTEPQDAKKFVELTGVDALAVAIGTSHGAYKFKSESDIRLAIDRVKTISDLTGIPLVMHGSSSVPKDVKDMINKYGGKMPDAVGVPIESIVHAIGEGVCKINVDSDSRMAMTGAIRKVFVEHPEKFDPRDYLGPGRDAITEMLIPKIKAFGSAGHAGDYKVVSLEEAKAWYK
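40 nM FBPA preincubated 10 min at RT with compound (up to 57.5 uM final), then substrate plus GAPDH/TPI/NAD/arsenate coupling and diaphorase/resazurin added. Fluorescence read after 20 min at RT, 525/598 nm.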
Sm TGR block: S. mansoni TGR enzyme inhibition; 3% of 360,000 active; Q962Y6; purified TGR, DTNB reduction, TNB absorbance 405 nm; Potency, µM (highest dose often 114 µM), for the others: at the top dose activity change, negative = inhibition, most hits filed as inhibitors; further: potency means the concentration at half of the fitted maximal effect; nearly all actives have a fitted effect of over 60% in size
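Kinetic colorimetric format: TGR-catalysed, NADPH-driven DTNB reduction monitored via TNB absorbance. Enzyme dispensed at 20 nM; compound exposure 15 min at room temperature before reaction start.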
* hit, by the source's call; ? = inconclusive; . = not tested or not shown; [ ] = remark or other dose. Unless noted, the call rests on the fitted dose curve; in most records, active means well fitted curve in the direction sought with a large enough effect; inconclusive means small, poorly fitted or top-dose-only effect, or another doubt; inactive means no such curve, though single readings can be large; an effect the other way counts as inactive or inconclusive. On the % scale 0 is the no-effect control and ±100 the full control effect.

SMILES	HCMV inh	Pf growth 96h	Pf growth 48h	FBPA Giardia inh	Sm TGR block
Cc1nc(N2CCN(C(=O)c3ccco3)CC2)c2c3c(sc2n1)CCCC3	-25.4	?	?	-2.1%	44.7µM*
Cc1noc(C)c1COc1ccccc1C(=O)N1CCN(S(=O)(=O)c2ccccc2Br)CC1	-86.4*	.	.	.	.
COc1ccc(NC(=O)c2cc(C)nc3c2c(C)nn3-c2ccc(C)cc2)cc1OC	5.1	.	.	.	-1.0%
Cc1ccc(-n2c(C)cc(/C=N/NC(=O)c3ccncc3)c2C)c(C)c1	-34.0	1.65µM*	2.33µM*	6.8%[12.9 µM]	-11.2%
CCCCn1c(SCC(=O)NCc2ccco2)nc2cc(S(N)(=O)=O)ccc21	-24.6	.	-27.1%	-12.9%	50.1µM*
O=C(CSc1nc2ccccc2o1)NC1CCS(=O)(=O)C1 (stereo not given)	16.7	.	.	.	.
O=C(Nc1cccc(O)c1)C1CC(c2ccc(Cl)cc2)=NO1 (stereo not given)	-13.2	5.7%	0.0%	-1.9%	3.1%
COc1ccc(N(C(=O)CCl)C(C(=O)NCCc2ccccc2)c2cccs2)cc1Cl (stereo not given)	-102.8*	4.65µM*	9.28µM*	-10.3%	10µM*
N=c1oc2cc(O)ccc2cc1C(=O)Nc1ccccn1	.	-2.3%	12.4%	-13.7%	-10.0%
CCN(Cc1ccc(OC)c(F)c1)C(C)C(=O)Nc1ccc(S(=O)(=O)N2CCCC2)cc1 (stereo not given)	-26.0	?	10.4µM*	.	-3.0%
O=c1ccn2c(n1)SC(c1ccccc1)C2 (stereo not given)	-21.3	.	.	.	.
COc1ccc(C2c3[nH]c4ccccc4c3CCN2C(=O)c2cn3ccccc3n2)c(F)c1 (stereo not given)	1.8	?	14.7µM*	-7.1%	5.4%
Cc1cc2c(cc1S(=O)(=O)CCC(=O)N1CC(C)CC(C)C1)OCC(=O)N2 (stereo not given)	-23.1	0.8%	10.5%	11.2%	-12.1%
Cc1ccnc(NC(=O)CNC(=O)c2ccccc2Br)c1	23.0	52.7%	46.0%	.	-0.7%
C=C(C)CNC(=S)N/N=C/c1ccc([N+](=O)[O-])cc1	-19.5	14.5%	11.7µM*	-18.6%	-1.7%
CCCCN(CC)CCNC(=O)c1cc2c(-c3ccccc3F)nn(C)c2s1	14.7	22.2%	2.08µM*	14.7%	-2.4%
CCCNC(=O)Cn1cnc2sc(C(=O)N3CCN(CCC)CC3)c(C)c2c1=O	5.8	0.37µM*	-0.6%	8.4%	3.4%
CCCCn1c(CN(Cc2ccccc2)Cc2ccccc2)nc2c1c(=O)n(C)c(=O)n2C	4.8	.	.	.	.
O=C(c1cccc(S(=O)(=O)NCc2ccccc2)c1)N1CCCCC1	-8.3	13.6%	-26.2%	.	0.9%
Cc1cc(N(C)Cc2ccccc2)nc(-c2ccccc2)n1	58.1	8.7%	-0.2%	1.3%	-13.5%
FC(F)(F)COc1nc(N/N=C/c2cccnc2)nc(N2CCCCC2c2ccccn2)n1 (stereo not given)	-71.7*	9.28µM*	11.7µM*	5.5%	-1.1%
CCN1/C(=C2\C(=O)N(C)C(=S)N2C)C=Cc2cc(C)ccc21	-21.5	22.8%	3.7µM*	-8.6%	5.4%
CCCn1c(CCC(=O)O)ccc1-c1ccc(F)cc1	-21.7	9.28µM*	12.0%	15.2%	?
CCCS(=O)(=O)c1nc(S(=O)(=O)c2ccc(C)cc2)c(NC)s1	-8.4	.	.	.	-3.9%
Nc1nccnc1C(=O)OCC(=O)C12CC3CC(CC(C3)C1)C2	-8.3	40.4%	1.5%	.	-3.2%
SMILES	HCMV inh	Pf growth 96h	Pf growth 48h	FBPA Giardia inh	Sm TGR block
COc1cc(/C=C/c2ccc3cccc(O)c3n2)c(Br)cc1O	-98.3*	21.0%	?	6.9%	-10.4%
CC(=O)OC(/C(O)=C(\C#N)c1nc2ccccc2[nH]1)c1ccccc1 (stereo not given)	-95.6*	9.28µM*	?	-23.2%	6.2%
CC1=NNC(=O)C1C(c1ccc(Cl)cc1)C(C#N)C#N (stereo not given)	-14.9	23.6%	8.1%	-3.9%	11.2µM*
O=C(O)CN1C(=O)/C(=C\c2cc(Br)ccc2OCc2ccc(Cl)cc2)SC1=S	-28.7	10.4µM*	18.8%	-0.7%	-28.3%
Cc1cc(C)cc(Cn2cc(CN3CC(N4CCN(CCO)CC4)CS3(=O)=O)nn2)c1 (stereo not given)	-29.0	.	.	.	.
Cc1ccc(S(=O)(=O)N2CCN(C(=O)c3ccc(OCc4c(C)noc4C)cc3)CC2)cc1	-36.9	0.0%	.	-7.9%	5.9%
Cc1cccc(NC(=O)CNC(=O)COc2cc(F)ccc2[N+](=O)[O-])c1C	-21.6	4.0%	?	0.6%	44.8%
C1CCN(CCCNC2C3CC4CC(C3)CC2C4)C1 (stereo not given)	-84.0*	?	?	-4.0%	-4.7%
O=S(=O)(NCc1ccccc1Cl)c1ccc(-c2cnc(C3CC3)o2)cc1	-18.8	.	.	.	7.9%
O=C(Nc1nnc(SCC(=O)N2CCCC2)s1)C1CC(=O)N(c2ccc(F)cc2)C1 (stereo not given)	18.4	11.7µM*	-22.7%	.	?
O=C(c1ccc(C(F)(F)F)cc1)N1CCC(c2noc(-c3ccc(S(=O)(=O)N4CCCC4)cc3)n2)CC1	-10.0	.	.	.	2.7%
CCOC(=O)C1=C(O)/C(=C/c2cn(CC(=O)N3CCCC3)c3ccccc23)SC1=Nc1ccccc1	.	3.29µM*	4.65µM*	-1.9%	-7.6%
O=c1c2c([nH]c3ccccc13)C(=C1CCCC1)CC2	.	0.0%	13.1µM*	0.6%	12.6µM*
O=C1CC(N2CCN(Cc3ccccc3)CC2)C(=O)N1c1ccccc1 (stereo not given)	122.5	324.5%	9.8%	5.4%	?
Cn1cccc1Cc1nnc(SCC(=O)N2CCN(c3ccccc3)CC2)n1-c1ccc(F)cc1	-17.5	1.47µM*	?	10.7%	-35.9%
CC(C)c1ccc(NC(=O)c2cc(S(=O)(=O)N3CCCC3)c[nH]2)cc1	-77.4*	-15.1%	?	-14.4%	7.7%
COc1ccc(N=Cc2nc(-c3ccco3)oc2O)cc1	20.3	8.8%	-12.6%	-3.1%	-9.6%
Cc1cccc(-n2ncc3c(N(C)C4CCCCC4)ncnc32)c1	-78.1*	133.8%	22.2%	-7.6%	3.2%
CC1CN(CC(=O)NCc2ccc(Cl)cc2)CC(C)O1 (stereo not given)	-2.7	18.7%	5.9%	4.5%	14.3%
COc1ccccc1N(C(=O)c1snc(C(N)=O)c1N)C(C(=O)NC1CCCC1)c1ccc2ncccc2c1 (stereo not given)	-87.6*	15.2%	?	-7.0%	-4.6%
COCc1cc(=O)[nH]c2cc(NC(=O)C3CC3)c(C)cc12	14.0	64.9%	6.5%	1.9%	-0.2%
